Experimental findings from the supplement of paper PMC10105736 are described below.

A number with no mark means an inactive call.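 The calls were made as follows: active = MAPPIT score above the 99th percentile of random reference set scores in the same batch; inactive = at or below it.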

What all share (experiment): MAPPIT interaction score (arbitrary units); higher = stronger binary interaction signal, active = hit call of the paper
Assay [1] addresses Blos1. Particulars: MAPPIT configuration: N-N; pair source set: Finley_Y2H.
Assay [2] addresses Tm1. Particulars: MAPPIT configuration: N-N; pair source set: screen_2.
The target of assay [3] is mldr. Particulars: MAPPIT configuration: N-N; pair source set: Finley_Y2H.
Assay [4] deals with C15. Particulars: MAPPIT configuration: N-N; pair source set: Lit-BS-16.
In assay [5] the target is CG5050. Particulars: MAPPIT configuration: N-N; pair source set: Curagen_high_conf.
Assay [6] has as its target rdx. Particulars: MAPPIT configuration: N-N; pair source set: Curagen_high_conf.
For assay [7], the target named is Bx. Conditions: MAPPIT configuration: N-N; pair source set: screen_2.
The target in assay [8] is CG5618. Particulars: MAPPIT configuration: N-N; pair source set: Curagen_low_conf.
The target of assay [9] is Lim1. Particulars: MAPPIT configuration: N-N; pair source set: Curagen_high_conf.
In assay [10] the target is Blos2. Particulars: MAPPIT configuration: N-N; pair source set: Curagen_low_conf.
Assay [11] has as its target CCT6. Particulars: MAPPIT configuration: N-N; pair source set: DPIM.
The target of assay [12] is Spt7. Particulars: MAPPIT configuration: N-N; pair source set: Curagen_high_conf.
Assay [13] deals with CCT3. Conditions: MAPPIT configuration: N-N; pair source set: DPIM.
The target in assay [14] is CAP. Particulars: MAPPIT configuration: N-N; pair source set: Lit-BM-16.
Assay [15] addresses Fkbp12. Conditions: MAPPIT configuration: N-N; pair source set: Curagen_low_conf.
The target of assay [16] is ND-75. Particulars: MAPPIT configuration: N-N; pair source set: Curagen_low_conf.
Assay [17] deals with Pax. Particulars: MAPPIT configuration: N-N; pair source set: screen_2.
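Also: HEK293T cells with Epo stimulation, STAT-responsive firefly luciferase reporter, fold induction versus unstimulated cells divided by the larger fold induction of two negative controls lacking either bait or prey.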

B1: Blos2 (protein)
chain: MDKPTTSAAAAAAQDSNLLPDSPQHGPTLSSASSFEALTRHDPNLSRLATKMFNKTEEYITHELNAPLEDYKLLEEMNKATIAKYKDMRQIAENLNTSTSELSLKFQQLAPMMQQIDEISDTVDKLEAAAYKLDAYSIALENRVKCVLQRKSGGGQVAQ
Turning to B1, the MAPPIT interaction score is 2.29 in assay [1], 1.6 in assay [2] and 0.813 in assay [3].

B2: Polr3F (protein)
chain: MATEVSQLLLAVVQGIPAGATNDDLTKALPDVPAATRVEALNILLQEGGIEILKKGEKLVYRAKDPEKKSALPKDADNEEKVVYGIVEEGGNKGIWIRDIRMKSNLNMIQLNKILKNLETKKLIKAVKSVNASKKKVYMLYNLEPDLSITGGAWYQDQDFEVEFVDVLNQQCLRFLQMKRDSAEKKREGPLAFKQMSCCTVNEVQKFISDLGISKVNLAEADLETILKTVVYDGNAERVRQQDGSFVYRAVNAPLPPTGLVQMPCGICPVIKNCSNCGDVTAITCEYMRDWLD
For B2, the figures for the MAPPIT interaction score in assay [4], in assay [5] and in assay [6] were 0.0584, 0.169 and -0.105, respectively.

B3: Chi (protein)
chain: MSWQDYVDNQLLASQCVTKACIAGHDGNIWAQSSGFEVTKEELSKLISGFDQQDGLTSNGVTLAGQRYIYLSGTDRVVRAKLGRSGVHCMKTTQAVIVSIYEDPVQPQQAASVVEKLGDYLITCGY
B3: the MAPPIT interaction score in assay [7] was 6.14 (active); in [8], 0.207; in [9], 1.91.

B4: drk (protein)
chain: MEAIAKHDFSATADDELSFRKTQILKILNMEDDSNWYRAELDGKEGLIPSNYIEMKNHDWYYGRITRADAEKLLSNKHEGAFLIRISESSPGDFSLSVKCPDGVQHFKVLRDAQSKFFLWVVKFNSLNELVEYHRTASVSRSQDVKLRDMIPEEMLVQALYDFVPQESGELDFRRGDVITVTDRSDENWWNGEIGNRKGIFPATYVTPYHS
Consider B4, for which the MAPPIT interaction score in [10] was 0.473.

B5: CG8230 (protein)
chain: MGINVSRTADLGSNQWLQRFVGRQHIAHDDEAFWNGLLNYNIVLPENSQDQLNLDSRLEALCQSFIGNNLKTGNFGSLVTVFLEKTSELLSLSDQESNMHVWQTFNALFIIRSLVKYINETGSEFQLLQHFEAMPNAELLQAALEQQQQTPAESATIAMEATEQSAAAAVPVIVDGSKFETFIDALVNLIVVIPVKEFTYHLHLEAVNMLITLLSVHLFAQQPTDKSIVFRTVFKCQHANVLMSALLHFVARIVEVPHTMFGSSSAGSFVFGIAESLLSIFTFRKQPDILKAGQAAGGGELSQRFRTHYPLANQSLLLILILTNHCTAQDNAYRTSLFSCADSKDSPKQGAVSFQIDFSAVYETLCTIVTIDQATLLLYLLLHRNERFYRFVMQQQDLEQLVIPILQTLYNAPDSNSHHIYMSLIVLLILSEDEGFNKNVHTIMLKNITWYTERTISEISLGGILILIVIRTIQYNMLKMRDKYLHTNCLAALANMSGHFRALHPYVAQRLVSLFETLARKHTRLDAQLKEPADSAVFVNVSTTPEDMLQDLSVLEEVLRMVLEILNSCLTNQLVYCPNLVYTLLYKRSVFEGFRSHHAFQDVIQNIDMVVGFFSSRLQRVQEQRGELGVNEVLEVISKGASQWSSDRLRKFPDLKFKYVEEDAPEEFFIPYVWTLVCKYGCVHFSSESIKSVTTDIAC
For B5, the MAPPIT interaction score in assay [11] is 3.15 (active); in assay [12], -0.0669.

B6: Lst8 (protein)
chain: MGDQQQLILATGGYDHTIKVWQAHTGNCIKTMRFVETSQVNALDRTPDKTRLAACGYQCIRLYDLESNCTAPVINFDGVQKNVTRLGFQEDGNWMFTAGEDHHVRIWDMIAAPPHCSRIFDCEAPVNAACLHPNQVEIAMGSQNGSVFLWDVKSERHERIVPEVDASIQDVAISPDGRYLAAANNKGNCYIWSLTSQDQKMSTLRPNRKIPAHSRYILRCKFSPDSRLLLTTSGDGTVCIWKTDDFSKWRELCIENYWVWDAAFSADSKWLFTASSDGIARLWKLQTKSSIRDYTGHTKAITALSFKDEIVGK
With B6, in assay [13], the MAPPIT interaction score is 0.335.

B7: Vinc (protein)
chain: MPVFHTKTIESILDPVAQQVSRLVILHEEAEDGNAMPDLSRPVQVVSAAVANLVKVGRDTINSSDDKILRQDMPSALHRVEGASQLLEEASDMLRSDPYSGPARKKLIEGSRGILQGTSSLLLCFDESEVRKIIQECKRVLDYLAVAEVINTMEQLVQFLKDLSPCLSKVHREVGAREKELTHQVHSEILVRCLEQVKTLAPILICSMKVYIHIVEQQGRGAEEAAENRNYLAARMSDELQEIIRVLQLTTYDEDTSELDNLTVLKKLSNAISNKMEQANEWLSNPYALRGGVGEKALRQVIDNATEISERCLPQDSYPIRKLADEVTAMANTLCELRQEGKGQSPQAESLVRGIRDRMGELKSLVHQAVLGVDKAGVQQTAHTIQGRLEQAVKWLQHPEINDGGLGERAINLIVEEGRKVAEGCPGHQKAEIQQLCDEVERLKRQAAGSGPAAKQAAKQLTQKLYELKAAIQNALVNRIVQDFMDVSTPLKQFTEAVLQPEGTPGREQNFNQKSNNLQAFSDRASKTSRMVAAGGACGNKKIAEILLSSAAQVDSLTPQLISAGRIRMNYPGSKAADEHLQNLKQQYADTVLRMRTLCDQATDPADFIKTSEEHMQVYAKLCEDAIHARQPQKMVDNTSNIARLINRVLLVAKQEADNSEDPVFTERLNAAANRLERSLPAMVGDAKLVATNIADPAAAAAWKNSFQRLLGDVREVRDAIAPPQPPPLPTSLPPPIPELSALHLSNQNAERAPPRPPLPREGLAPVRPPPPETDDEDEGVFRTMPHANQPILIAARGLHQEVRQWSSKDNEIIAAAKRMAILMARLSELVLSDSRGSKRELIATAKKIAEASEDVTRLAKELARQCTDRRIRTNLLQVCERIPTIGTQLKILSTVKATMLGAQGSDEDREATEMLVGNAQNLMQSVKETVRAAEGASIKIRSDQTSNRLQWVRRQPWYQY
In the case of B7, the MAPPIT interaction score in assay [14] was 2.34; in [15], 0.498; in assay [16], -0.456; in assay [17], 5.44 (active).
